Out of some 320,000 compounds screened, about 1,300 (0.41%) were called active. Another 3% or so got no clear call; they are omitted. The rule behind the calls is not given here. Only a sample is shown. Measured potencies and affinities stand elsewhere.

The assay can be described thus: growth inhibition of non-replicating M. tuberculosis (AID 488890).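 Note: plate controls were DMSO cells for no effect and high antibiotic wells for full effect.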 Particulars: Mycobacterium tuberculosis non-replicating, at 25 µM, stronger effect = higher value.
One may read the inhibition as the change of the read-out against control, counted positive when it falls. `CCOC(=O)C(NC(=O)Nc1ncccn1)(Oc1ccccc1)C(F)(F)F` (stereo unspecified): the inhibition was -3.5%.
With `COc1ccc(N2CCOCC2)c(NC(=O)c2ccc(Br)o2)c1` the figure was 10%.
With `Cc1cc(C)n2[nH]c(=O)c(N=Nc3ccc(S(N)(=O)=O)cc3)c2n1` the figure was -1.74%.
Then `Cc1cc(C)n2[nH]c(=O)c(N=Nc3ccccc3)c2n1`, with -9.77%.
In the case of `Cc1cc(C(F)(F)F)n2[nH]c(=O)c(N=Nc3ccccc3)c2n1`, the inhibition was -0.96%.
For the compound `COc1cccc(N=Nc2c(=O)[nH]n3c(C)cc(C)nc23)c1`, the inhibition amounted to 65.1%.
For `Cc1ccc(NC(=O)OCCNC(=O)OC(C)C)cc1`, the inhibition is 13.6%.
As for `C/C(=C/C(=O)O)C(=O)Nc1cccc(C(F)(F)F)c1`, the inhibition was determined as 37.8%.
Then `CC(=O)Nc1ccc(/C=C/c2ccc3c([N+](=O)[O-])cccc3n2)cc1`, with 10.1%; and `COc1cc(/C=C/c2ccc3cccc([N+](=O)[O-])c3n2)ccc1OCC(=O)O`, with 31.6%; and `CN1/C(=C\C(=O)COC(=O)c2ccc(O)cc2)C(C)(C)c2ccccc21`, with 57.9%.
For `CN1/C(=C\C(=O)COc2ccc3c(c2)OCO3)C(C)(C)c2ccccc21`, the inhibition amounted to 43%.
Then `CN1/C(=C\C(=O)COC(=O)CN2C(=O)C3CC=CCC3C2=O)C(C)(C)c2ccccc21` (stereo unspecified), with 19.7%; and `CN1/C(=C\C(=O)COC(=O)c2ccco2)C(C)(C)c2ccccc21`, with 64.9%; and `COC(=O)c1ccccc1NC(=O)COc1ccc2c(c1)OCO2`, with 70.5%.
With `O=C(N/N=C/c1c[nH]c2ccccc12)C1CC(=O)N(c2ccccc2)C1` (stereo unspecified) the figure was 12.1%; with `Cc1cc(C(=O)COc2ccc(F)cc2Br)c(C)n1C`, 11.3%.
With `Cc1cc(C(=O)COC(=O)c2cccnc2Cl)c(C)n1C` the figure was 7.66%.
Consider `CCN(CC)c1ccc2c(Cl)cc(=O)oc2c1`, for which the inhibition came out at 11.8%.
For `CCN(CC)c1ccc2c(C)c(Cl)c(=O)oc2c1`, the inhibition came out at 2.25%.
With `Cc1cc(C)cc(OCC(=O)Nc2cccc(S(=O)(=O)NC3=NCCC3)c2)c1` the figure was 5.82%.
With `COC(=O)N/N=C/c1cc(Br)ccc1O` the figure was 27.7%.
With `O=C(CNC(=O)c1ccccc1Br)N/N=C/c1cc(Br)ccc1O` the figure was 17.8%; with `Oc1ccc(Br)cc1/C=N/NC(=S)NCCc1ccccc1`, 45.2%; with `O=C(CNC(=O)c1ccccc1)N/N=C/c1cc(Br)ccc1O`, 38.3%.
As for `O=C(N/N=C/c1cc(Br)ccc1O)Nc1ccccc1`, the inhibition worked out at 14.3%.
Then `O=C(N/N=C/c1cc(Br)ccc1O)c1ccncc1`, with 63.8%.
Then `COc1cccc(-c2nc(CS(=O)(=O)CC(=O)NCCCN3CCN(C)CC3)c(C)o2)c1`, with -1.26%; and `C/C(=N\N=C1\NC(=O)C(CC(=O)Nc2ccc(C)c(Cl)c2)S1)C(C)(C)C` (stereo unspecified), with 38.8%; and `CCCn1c2c(c(O)c(C(=O)Nc3ccc(OC)cc3)c1=O)CCCC2`, with 11.5%.
In the case of `CC1(C(=O)NC(=S)N(CCC#N)Cc2cccnc2)CC1(Cl)Cl` (stereo unspecified), the inhibition stood at 12.4%.
With `Cc1ccc(NC(=O)COC(=O)CC2CC3CCC2C3)cc1S(=O)(=O)N1CCOCC1` (stereo unspecified) the figure was 9.66%.
With `COC(=O)CCN1CCN(S(=O)(=O)c2ccccc2Br)CC1` the figure was -21.4%.
In the case of `O=[N+]([O-])c1ccccc1/C=N/Nc1nc(N2CCCC2)nc(N2CCCC2)n1`, the inhibition came out at 18.8%.
With `COc1ccccc1/C=N/Nc1nc(C)cc(C)n1` the figure was 20.8%; with `COc1ccc(/C=N/Nc2cc(C)nc(N3CCOCC3)n2)c(OC)c1`, -23.5%; with `COc1ccccc1/C=N/Nc1cc(C)nc(N2CCOCC2)n1`, 8.69%.
Then `Cc1cc(N/N=C/c2ccc(O)cc2O)nc(N2CCOCC2)n1`, with 6.6%; and `Cc1cc(N/N=C/c2ccc(O)cc2O)nc(-c2ccccc2O)n1`, with 0.04%; and `COc1ccc(OC)c(/C=N/Nc2cc(C)nc(N3CCOCC3)n2)c1`, with 8.92%.
With `Cc1cc(C)n(-c2ccccc2[N+](=O)[O-])n1` the figure was 24.1%.
With `O=C(CSc1ncccc1C(=O)O)NC1CCCCCCC1`, the inhibition is -1.94%.
Then `Cc1cc(C)c(C)c(S(=O)(=O)NC(C(=O)O)C(C)C)c1C` (stereo unspecified), with -1.77%; and `Cc1cc(C)c(NC(=S)N2CCC(N(C)CC3CCCO3)CC2)c(C)c1` (stereo unspecified), with -2.45%.
For `O=C(C[n+]1cccc(Br)c1)c1ccc(-c2ccccc2)cc1`, the inhibition turned out to be 31.7%.
Then `CCCc1cc(C(=O)N2CCCC(N3CCN(c4ccccc4C)CC3)C2)n(C)n1` (stereo unspecified), with 8.14%.
Consider `COc1ccccc1C(=O)NCCC(=O)Nc1ccc(S(=O)(=O)N2CCC(C)CC2)cc1`, for which the inhibition amounted to 27.4%.
With `Cc1cccc(C)c1NC(=O)CSc1nnc(Cc2ccccc2)o1` the figure was -8.32%; with `Cc1ccc(NC(=O)CSc2nnc(Cc3ccccc3)o2)c(C)c1`, 79.6%; with `CCNC(=O)CCSc1nnc(-c2ccco2)o1`, -8.15%.
Consider `Cc1ccc(NC(=O)CCSc2nnc(C)o2)cc1`, for which the inhibition came to 9.37%.
With `Cc1ccc(NC(=O)CSc2nnc(-c3ccco3)o2)cc1` the figure was 27.5%.
Then `CC(=O)Nc1ccc(C(=O)CSc2nnc(Cc3ccccc3)o2)cc1`, with 38.2%; and `O=C(CN1CCN(CCN2C(=O)c3cccc4cccc(c34)C2=O)CC1)c1ccc(F)cc1`, with 79.3%.
Turning to `Cc1ccc(NC(=O)C2=NNC(=O)CC2)cc1S(=O)(=O)Nc1ccc(SC(F)F)cc1`, the inhibition is 6.44%.
With `CC1CN(S(=O)(=O)c2cccc(C(=O)OCC(=O)N3CCCCCC3)c2)CC(C)O1` (stereo unspecified) the figure was -8.29%.
Turning to `COc1ccc2c(c1OC)C(=O)N(c1cccc(C)c1)C2`, the inhibition was -2.97%.
As to `O=C(O)Cn1c(SCCOc2ccc(Cl)cc2)nc2ccccc21`, the inhibition was 1.68%.
With `COc1cc(C)c(Cl)cc1S(=O)(=O)NCc1ccccn1` the figure was -0.9%; with `O=c1c2[nH]c3ccc(Br)cc3c2ncn1Cc1ccncc1`, -8.92%; with `CCOC(=O)c1c(NC(=O)C2Cc3ccccc3C(=O)O2)sc2c1CCCC2` (stereo unspecified), -2.64%.
Then `Cc1ccc(OCC(O)CN2CCN(c3ccccn3)CC2)c(C)c1` (stereo unspecified), with 41.5%; and `Cc1ccc(NC(=O)C2CCCN2C(=O)Oc2ccccc2)c(C)c1` (stereo unspecified), with -3.45%.
As to `COc1ccc(-c2ccc(CNCc3ccccn3)o2)cc1Cl`, the inhibition amounted to 78.7%.
For the compound `O=C(Nc1nccs1)c1ccc(-c2ccc(F)c(Cl)c2)o1`, the inhibition came out at 29.7%.
With `Cc1c(C(=O)NCc2ccccn2)oc2c(Cl)cccc12` the figure was 15.1%.
With `Clc1cccc(-c2ccc(CNCCCN3CCOCC3)o2)c1` the figure was -19.7%; with `O=C(NCc1ccccn1)c1cc(-c2ccc(Cl)cc2)oc1C(F)(F)F`, 10.7%; with `Cc1c(Cl)cccc1NC(=O)NCc1ccccn1`, -10.1%.
With `O=C(NCc1ccccn1)Nc1ccc(F)c(Cl)c1` the figure was -1.66%; with `Clc1ccc(-c2ccc(CNCC3CCCO3)o2)cc1` (stereo unspecified), 72.6%.
As for `O=C1NCCN/C1=C\C(=O)c1cccc(Br)c1`, the inhibition was -1.75%.
As to `CC1=C(C(=O)OC(C)C)C(c2coc3ccccc3c2=O)C2=C(CCCC2=O)N1` (stereo unspecified), the inhibition is 21.4%.
With `CCOc1ccccc1OCC(=O)OCc1csc(CC(=O)Nc2ccccc2C)n1` the figure was 37.2%; with `COc1ccc(NC(=O)CSc2nc3ccsc3c(=O)n2CCCCCC(=O)O)cc1`, -12.1%; with `O=C(c1ccc2c(c1)OCO2)N1CCC2(CC1)Oc1ccc(F)cc1C(=O)C21CC(c2ccccc2)=NO1` (stereo unspecified), 42.7%.
Then `COc1cc(C(C)=O)ccc1OCC(=O)NCC1(N2CCCCC2)CCCCC1`, with 23.8%; and `O=C(CCc1c[nH]c2ccccc12)N[C@@H](Cc1c[nH]c2ccc(O)cc12)C(=O)O`, with -12.9%.
With `O=S(=O)(NCC(c1cccnc1)N1CCN(c2ccccc2)CC1)c1cccs1` (stereo unspecified) the figure was 44.5%.
In the case of `O=C1CC(N2CCN(c3ccccc3)CC2)C(=O)N1c1ccc(Cl)cc1` (stereo unspecified), the inhibition is 58.5%.
Then `O=C(NCc1ccccn1)Nc1ccc(Br)cc1`, with -10.5%; and `Fc1ccc(-c2ccc(CNCc3ccccn3)o2)cc1`, with 74.8%; and `CC(C)c1ccc(N(C)C(=O)Cc2c(C(=O)O)n(C)c3ccccc23)cc1`, with -2.94%.
With `N#CCc1c(C#N)c(N)nc(N2CCN(C=O)CC2)c1C#N` the figure was 2.81%; with `Cc1[nH]c(C)c(S(=O)(=O)Nc2ccccc2Cl)c1C(=O)N1CCCC1`, -4.19%.
Then `Cc1ccc(N(C)S(=O)(=O)c2cccc(C(=O)NNC(=O)c3ccncc3)c2)cc1`, with 38.7%.
In the case of `COc1ccc([C@@H]2CC(=O)c3c(O)cc(O[C@@H]4OC(CO[C@@H]5OC(C)[C@H](O)[C@@H](O)[C@H]5O)[C@@H](O)[C@H](O)[C@H]4O)cc3O2)cc1O` (stereo partly specified), the inhibition stood at 2.5%.
With `CSC(=Nc1ccccc1)c1c(O)n(C)c(=O)n(C)c1=O` the figure was 56.9%; with `CN=C(SCc1ccccc1)c1c(O)n(C)c(=O)n(C)c1=O`, 11.6%; with `CCOC(=O)C1C(=O)CC(=O)CC1CC(C)SCC` (stereo unspecified), -2.43%.
With `Cc1ccc(S(=O)(=O)N2CCN(C(=O)CCOc3cc(C)ccc3C)CC2)cc1` the figure was 39.6%; with `N#C/C(=C\Nc1ccc(F)c(Cl)c1)C(=O)C1CC1`, -9.33%.
Then `C[C@@H](C(=O)Nc1ccc(SC(F)F)cc1)N1C(=O)C2CCCCC2C1=O` (stereo partly specified), with -9.99%.
In the case of `CCOC(=O)/C=C1\Nc2ccccc2SC1=O`, the inhibition is 19.5%.
With `Cc1ccc(CNC(=O)C2(C)Oc3ccccc3NC2=O)cc1` (stereo unspecified) the figure was -3.05%; with `COC(=O)C1CCN(S(=O)(=O)c2c(C)n(C)c(=O)n(C)c2=O)CC1`, -0.96%.
Take `CCNc1nc2ccccc2[nH]1`: the inhibition was determined as 11.9%.
With `O=C(Nc1ccccc1Oc1cccnc1)C1CCCN(Cc2cccc(Cl)c2)C1` (stereo unspecified) the figure was 16.5%; with `Cc1ccc(/C=C2\SC(N3CCCCC3)=NC2=O)cc1`, 77.7%.
Turning to `CC(C)(C)c1ccc(/C=C2/SC(N3CCCC3)=NC2=O)cc1`, the inhibition came to 73.6%.
As to `O=C(NC1CC2CCCC(C1)N2Cc1ccccc1)C1CCCCC1` (stereo unspecified), the inhibition was -4.43%.
Turning to `CCCCCCSc1ccc(-c2nc3ccc(C)cn3c2NCc2ccccc2)cc1OC`, the inhibition worked out at 8.88%.
With `O=C(COc1ccccc1)NCC(=O)N/N=C/c1ccccc1` the figure was 12.4%; with `COc1ccc(-c2csc(C3=C(O)CN(CCCN4CCCC4=O)C3=N)n2)cc1OC`, 2.8%; with `Cc1ccc2oc(=O)c(/C=C(\O)c3sc(C)nc3C)nc2c1`, 2.53%.
Turning to `O=c1oc2ccccc2nc1/C=C(\O)c1ccccc1`, the inhibition is 77.3%.
With `Cc1ccc2oc(=O)c(/C=C(\O)c3ccccc3)nc2c1` the figure was 4.41%; with `Cc1ccc(/C(O)=C/c2nc3cc(C)ccc3oc2=O)cc1`, 18.1%.
As to `Cc1ccc2oc(=O)c(/C=C(\O)c3ccco3)nc2c1`, the inhibition is -4.98%.
Then `Cc1ccc2oc(=O)c(/C=C(\O)c3cccs3)nc2c1`, with -10.4%; and `CC(C(=O)c1ccccc1)[n+]1cccc(C(N)=O)c1` (stereo unspecified), with -11.2%.

Values taken from PubChem BioAssay AID488890 (Southern Research Specialized Biocontainment Screening …, 2010).
